# Bioassay records: PubChem, National Center for Advancing Translational Sciences (NCATS)
# Most compounds without a hit are left out; they make up all but 17% or so of the library.
# HepG2 viability = counter-screen for TGF-b inhibitors: cytotoxicity in HepG2 cells | Potency, µM (series often up to 46.1 µM), for the others: at the top dose activity change, negative = cytotoxicity, actives largely listed as cytotoxic | 410,000 compounds, 0.76% hits | HepG2 CAGA-GFP viability, ATP luminescence, 18 h
#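 CellTiter-Glo luminescence gave cytotoxicity after 18 hours at 37 degrees C. The cells were HepG2 CAGA-GFP in 1% FBS DMEM, stimulated with 500 pg/mL TGF-beta after compound addition. %Activity was normalised to no-cell wells (complete cell-killing) and DMSO (no toxicity), and curves were fitted and classified.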
# DT40 TDP1 CPT = DT40-hTDP1 cell growth loss with CPT | AID 686979 | Potency, µM (top dose mostly 46.2 µM), for inactives: at the top dose activity change, negative = growth inhibition, most hits filed as inhibitors | chicken DT40 Tdp1-/-;hTDP1 cells + 20 nM CPT, ATP luminescence, 48 h | 420,000 compounds, 12% hits; further: on the % scale 0 is the no-effect control and ±100 the full control effect; nearly all actives have a fitted effect of over 55% in size
#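 Cell growth measured by CellTiter-Glo luminescence after a minimum 48 h, 37 C compound exposure with 20 nM CPT in Tdp1-knockout DT40 cells stably expressing hTDP1, seeded 400/well; qHTS titration format.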
# TGFb SMAD3 inh = blocks TGF-b signaling. HepG2 CAGA-GFP TGF-b/SMAD3 reporter, GFP fluorescence, 18 h; TGF-beta stimulated, 500 pg/mL final. Potency, µM (series often up to 46.1 µM), inactives show at the top dose activity, negative = inhibition, hits mostly inhibitors. AID 588855. 410,000 compounds, 1.2% hits; further: on the % scale 0 is the no-effect control and ±100 the full control effect; nearly all actives have a fitted effect of over 65% in size
#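 First, reporter cells (HEPG2 CAGA-GFP) rested 2 h at 37 degrees C. Next, compounds were pinned in and TGF-beta added to 500 pg/mL final. After 18 h, GFP was imaged per cell and summed per well.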
# S2 tox = reduces viability in counter-screen for ATXN expression inhibitors. S2 cells (HEK-293 line with an ATXN2-luciferase reporter) viability, CellTiter-Fluor protease fluorescence, 24 h. Potency, µM (doses to about 56.7 µM), hits mostly cytotoxic. 400,000 compounds, 0.49% hits; further: nearly all actives have a fitted effect of over 40% in size
# DT40 TDP1 no CPT = qHTS for Inhibitors of human tyrosyl-DNA phosphodiesterase 1 (TDP1): qHTS in cells in absence of CPT. DT40 Tdp1-/- hTDP1 cells, no CPT, ATP luminescence, 48 h. Potency, µM (titrated, usually from 46.2 µM), inactives show at the highest dose activity change, negative = growth inhibition, usual class: inhibitors. 420,000 compounds, 15% hits. AID 686978, 2013; further: on the % scale 0 is the no-effect control and ±100 the full control effect; nearly all actives have a fitted effect of over 55% in size
#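 No-CPT arm: Tdp1-/-;hTDP1 DT40 cells (400/well) plus compounds, incubated ≥48 hr at 37 °C. Readout CellTiter-Glo luminescence.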
# ATXN2 expr inh = inhibitors of ATXN2 expression; 360,000 compounds, 0.72% hits; HEK-293 ATXN2-luciferase reporter, luminescence, 24 h; Potency, µM (titrated, usually from 57 µM), inactives show at the highest dose activity change, negative = inhibition, hits mostly inhibitors; AID 1745845; further: on the % scale 0 is the no-effect control and ±100 the full control effect; nearly all actives have a fitted effect of over 55% in size
#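 ATXN2-luciferase reporter cells (luciferase flanked by upstream and downstream ATXN2 gene portions) were treated 24 h at 37 °C with compounds at up to 57 uM. SteadyGlo luminescence gave expression; GF-AFC fluorescence gave viability.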
# Starred values were filed as active, the others as inactive; i = inactive; ? = inconclusive; / = no result shown; ! = not confirmed by another sample; [ ] = dose if it differs, or a comment. The call rests on the fitted dose curve; in most records, active means well fitted curve in the direction sought with a large enough effect; inconclusive means small, poorly fitted or top-dose-only effect, or another doubt; inactive means no such curve, though single readings can be large; an effect the other way counts as inactive or inconclusive. Potency means the concentration at half of the fitted maximal effect.
SMILES,HepG2 viability,DT40 TDP1 CPT,TGFb SMAD3 inh,S2 tox,DT40 TDP1 no CPT,ATXN2 expr inh
O=C(Nc1cccc(NC(=O)c2cccc(F)c2)n1)c1cccc(F)c1,-18.5%,?,13.0%,i,20.6µM*,-2.4%
CCN(CC)S(=O)(=O)c1ccc(N2CCOCC2)c(NC(=O)CCC2CCCCC2)c1,1.5%,20.6µM*,-11.2%,i,?,-4.1%
Cc1ccc(C(=O)N2CCN3C(=O)c4ccccc4C23c2ccc(Cl)cc2)cc1 (stereo unspecified),-36.7%,8.2µM*,-14.9%,?,10.3µM*,0.5%
O=C(C(=O)N1CCN(c2ccc(F)cc2)CC1)c1cn(CC(=O)N2CCOCC2)c2ccccc12,-3.1%,-8.5%,-1.9%,i,-12.7%,-3.3%
COc1ccc(-c2cc(C)no2)cc1S(=O)(=O)N1CCc2ccccc21,-21.4%,?,-23.2%,/,?,/
O=C(Cn1cnc2ccccc21)N/N=C/c1cccs1,8.5%,4.7%,13.9%,?,-4.6%,-10.9%
CCOC(=O)[C@@H]1[C@H]2COc3ccccc3[C@@H]2N2C(=O)N(c3cccc(F)c3)C(=O)[C@@]12C,-4.1%,3.2%,-4.0%,i,-28.7%,9.5%
CCOC(=O)c1ccc(N2C(=O)c3n[nH]c(-c4ccco4)c3C2c2ccc(O)c(OCC)c2)cc1 (stereo unspecified),-60.7%,16.4µM*,15.8µM*,?,14.6µM*,?
CCCCNC(=O)[C@@H]1CC=C[C@@H]2CCN(Cc3ccc(Cl)c(Cl)c3)C(=O)[C@@H]21,-27.0%,11.2µM*,7.94µM*,?,8.91µM*,-23.6%
O=C(NCc1ccccc1)c1ccc(CSc2nc3cccnc3n2Cc2ccccc2)cc1,-26.9%,4.61µM*,-16.1%,?,18.4µM*,-18.6%
CC(CNC(=O)c1cc(COc2c(F)cccc2F)on1)Oc1cccnc1 (stereo unspecified),-31.1%,20.6µM*,-12.0%,?,14.6µM*,/
Cc1cc(NC(=O)NCc2ccc3c(c2)CCN3C(=O)c2ccccc2)ccc1Br,-3.0%,?,?,/,16.4µM*,/
COc1ccc(-c2nc(SCCOc3ccccc3Cl)n3[nH]c(=O)cc3n2)cc1,-21.3%,20.6µM*,?,i,?,-7.2%
CC1(C)OC(=O)Nc2ccc(Br)cc21,/,/,/,i,/,18.6%
CCOC(=O)c1c(NC(=O)C2C3C=CC(C3)C2(C)C(=O)O)sc2c1CCCC2 (stereo unspecified),10.3%,13µM*,-3.9%,i,18.4µM*,0.6%
Cc1cccc(Cc2cnc(NC(=O)C3Cc4ccc(C)cc4C(=O)O3)s2)c1 (stereo unspecified),-38.9%,/,?,i,/,4.8%
Cc1ccc(C)c(S(=O)(=O)N2CCN(CC(=O)N3CCc4ccccc4C3)CC2)c1,-3.6%,-21.4%,8.7%,i,?,-7.2%
Cc1ccc(C(=O)NC(=S)Nc2ccc(-c3cc4ccccc4oc3=O)cc2)c(C)c1,0.6%,?,-8.2%,i,23.1µM*,?
O=C(NCC1COc2ccccc2O1)c1ccc(NC(=O)C(c2ccccc2)c2ccccc2)cc1 (stereo unspecified),-18.4%,18.4µM*,?,?,9.2µM*,/
CCOC(=O)c1c(NC(=O)C(C)OC(=O)c2ccc(NC(=O)CC#N)cc2)sc2c1CCCC2 (stereo unspecified),-23.2%,23.1µM*,?,i,?,-13.4%
NC(c1csc(Nc2cc(Oc3ccccc3)ncn2)n1)C1CCCCC1 (stereo unspecified),-113.5%,?,?,?,?,?
Cc1nnc(N2CCN(c3ccccc3)CC2)[nH]c1=O,13.1%,5.17µM*,6.1%,?,5.8µM*,-12.0%
O=C(/C=C/c1ccncc1)c1ccc2c(c1)OCCO2,-88.2%,?,?,?,14.6µM*,-8.4%
CN(C)c1ccc(/C=C(\C#N)C(=O)c2ccccc2)cc1,6.0%,-26.5%,0.8%,i,-17.0%,0.3%
Cc1noc(C)c1C(=O)N1CCC2(CCCN(Cc3ccccc3)C2)CC1,/,3.7%,/,/,-7.4%,/
SMILES,HepG2 viability,DT40 TDP1 CPT,TGFb SMAD3 inh,S2 tox,DT40 TDP1 no CPT,ATXN2 expr inh
O=C(NCCCc1ccccc1)C1CC1,-4.1%,6.4%,-2.0%,i,6.5%,-19.3%
COc1cc(C(CCN2CCCCC2)c2c(OC)cc(OC)c3c2OC(=O)CC3c2ccc(N(C)C)cc2)cc(OC)c1OC (stereo unspecified),-37.1%,/,?,/,/,/
O=S1(=O)CC(N2CCSCC2)CN1Cc1cn(Cc2cccc(C(F)(F)F)c2)nn1 (stereo unspecified),/,-4.0%,/,i,-9.7%,7.7%
CC1(C(=O)Nc2ccc(Cl)c(Cl)c2)CCN1C(=O)Cc1cccc2ccccc12 (stereo unspecified),-39.8%,?,-11.9%,i,?,-20.2%
Cc1ccccc1Oc1nc2c(c(=O)n(C)c(=O)n2C)n1Cc1ccc(Br)cc1,-6.8%,-7.4%,1.6%,i,-10.8%,-4.9%
CC1CN(C(=O)N2CCC(C(=O)NCCCc3ccccc3)CC2)c2cc(Cl)ccc2O1 (stereo unspecified),-20.7%,18.4µM*,14.1µM*,/,13µM*,/
S=c1[nH]cc(-c2ccccc2)[nH]1,0.5%,-2.0%,-4.9%,i,-11.3%,/
CCOC(=O)C(=CNc1cc(C)nn1-c1ccc(Cl)cc1)C(=O)OCC,-12.1%,23.1µM*,-4.1%,i,?,?
COc1ccc(Br)cc1CNC(=O)CN1C(=O)CSc2ccc(S(=O)(=O)N3CCOCC3)cc21,-19.3%,?,-4.5%,/,?,/
O=C(C1CCN(S(=O)(=O)c2cccnc2)CC1)N1CCCCC1,-0.5%,-15.7%,6.4%,i,-7.7%,-11.2%
COc1ccc(C(=O)Nc2nc(-c3nnn(-c4ccc(F)cc4F)c3C)ns2)cc1,-36.2%,14.6µM*,?,?,13µM*,11.2µM*
CCOc1ccc(NS(=O)(=O)c2c(C(=O)N3CCCCCC3)c(C)n(C)c2C)cc1,-1.2%,?,-2.7%,i,?,3.9%
C/C(=N\NC(=O)c1cccc2ccccc12)c1cccs1,5.1%,11.1%,0.1%,i,7.7%,21.0%
N#CC(=C1C=CC(=NO)C(Cl)=C1)c1ccc(Cl)cc1,-18.6%,4.61µM*,?,?,3.66µM*,8.5%
Cc1cc(NS(=O)(=O)c2ccc(NC(=O)COc3c(C)cc(Br)cc3C)cc2)no1,-9.2%,20.6µM*,-6.2%,i,23.1µM*,3.7%
Cc1ccc(Cn2c(C)c(C(=O)NCc3cccs3)sc2=O)cc1,-1.7%,?,3.3%,i,-29.9%,-1.8%
